Screening data: PubChem BioAssay, National Center for Advancing Translational Sciences (NCATS)
D2 ag-1 – Beta-Arrestin HTS for Positive Allosteric Modulators of the Human D2 Dopamine Receptor: Agonists; activation, % (test concentration not listed); DiscoveRx PathHunter D2 beta-arrestin, luminescence, 90 min; 100% = 57 uM dopamine signal; D(2) dopamine receptor (Homo sapiens), P14416; 0.084% of 360,000 active; AID 624465, 2012; in the data active means activation above about 40%; inconclusive means between about 15% and that limit
Target sequence (P14416 whole entry, looked up): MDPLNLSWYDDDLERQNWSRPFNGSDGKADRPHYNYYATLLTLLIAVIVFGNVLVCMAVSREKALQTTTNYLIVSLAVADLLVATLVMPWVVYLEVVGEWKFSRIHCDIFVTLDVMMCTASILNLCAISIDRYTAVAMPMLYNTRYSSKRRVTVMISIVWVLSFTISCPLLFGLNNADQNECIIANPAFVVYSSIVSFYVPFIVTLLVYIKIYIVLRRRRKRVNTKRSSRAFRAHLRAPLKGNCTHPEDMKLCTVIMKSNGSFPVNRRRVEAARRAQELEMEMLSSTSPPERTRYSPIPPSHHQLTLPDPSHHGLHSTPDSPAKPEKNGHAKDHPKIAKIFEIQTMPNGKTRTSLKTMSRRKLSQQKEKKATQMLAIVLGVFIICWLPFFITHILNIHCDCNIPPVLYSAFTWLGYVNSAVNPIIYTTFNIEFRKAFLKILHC
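DiscoveRx PathHunter D2 beta-arrestin cells (2,100/well) attached overnight, then compound-stimulated 90 min at 37 C in HBSS/10 mM HEPES/0.1% Tween-20 buffer; beta-galactosidase complementation read by luminescence after 1 h at ambient temperature. Dopamine 57 uM final (EC100) as control.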
D2 antag – HTS Assay for Allosteric Antagonists of the Human D2 Dopamine Receptor: Primary Screen for Antagonists; HEK293 TREx D2 cells, calcium flux, dopamine EC80; 2% of 340,000 active; inhibition, % at 10 µM; in the data active means inhibition above about 30%; inactive means below that, where a call was filed; further: 0% is about no effect
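Tetracycline-induced HEK293 T-REx cells expressing D2 force-coupled to calcium signalling were dye-loaded, exposed to compound for 180 s, then challenged with an EC80 of dopamine; calcium flux was followed kinetically for a further 180 s.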
D2 PAM-1 – HTS Assay for Positive Allosteric Modulators of the Human D2 Dopamine Receptor: Primary Screen for Potentiators. D(2) dopamine receptor (Homo sapiens), P14416. HEK293 T-REx D2, calcium flux, EC20 dopamine potentiation. potentiation, % at 10 µM. 0.34% of 340,000 active. AID 485347, 2010;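 active means potentiation over 3 SD above the plate norm, cut at about 30% in these data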; further: 0% is about no effect
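Primary screen. Calcium kinetics in induced HEK293 T-REx D2 cells: compound pre-addition 180 s, EC20 dopamine, 180 s more.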
D2 PAM-2 – Beta-Arrestin HTS for Positive Allosteric Modulators of the Human D2 Dopamine Receptor: Potentiators; D(2) dopamine receptor (Homo sapiens), P14416; DiscoveRx D2 beta-arrestin cells, luminescence, 90 min; 100% = 57 uM dopamine signal; potentiation, % (concentration not given with the values); 0.23% of 360,000 active; AID 624464, 2012; in the data active means potentiation above about 50%; inconclusive means mostly about 30% to 49%
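PathHunter beta-arrestin assay in DiscoveRx D2 cells. Compounds were added with an EC20 of dopamine (50 nM final) for 90 min at 37 deg C. Luminescence was read 1 h after detection reagent, with 57 uM dopamine as the EC100 control.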
D2 ag-2 – HTS Assay for Allosteric Agonists of the Human D2 Dopamine Receptor: Primary Screen for Agonists; HEK293 T-REx D2 cells, calcium flux agonist mode; activation, % at 2 µM; 0.53% of 340,000 active;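 active means activation over 3 SD above normal in the single-dose calcium agonist read, cut at about 30% in these data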; further: 0% is about no effect
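Calcium-flux readout, 1 cycle/sec over 180 s following compound pin transfer, in inducible HEK293 Trex D2 cells (force-coupled); dopamine controls included. Positive calcium responses during this window marked compounds as potential agonists.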
Starred values were filed as active, the others as inactive; ? = inconclusive; / = no result shown. Shown are actives, neighbours in structure and some others; about 2.4% of the full set was active somewhere.

SMILES	D2 ag-1	D2 antag	D2 PAM-1	D2 PAM-2	D2 ag-2
COc1cc(/C=N/NC(N)=O)ccc1OC(=O)c1cccs1	4	-3	3	0	0
COc1cccc(NC(=O)CSc2nccn2-c2cccc(OC)c2)c1	-3	-1	-16	-34	1
COc1ccc(OC)c(CCNC(=O)c2nc(-c3ccc(Cl)cc3)n3c2CCCCC3)c1	/	/	2	/	-2
COc1ccc(CC(=O)N/N=C/c2ccc(-c3ccc(F)cc3)o2)cc1OC	1	4	-17	-8	40*
CCN(CC(=O)NC(c1ccccc1)c1ccccc1)Cc1nc2ccccc2c(=O)[nH]1	-3	32*	-14	-11	6
COc1ccc(CNC(=O)/C(C)=C\C(=O)O)cc1	1	36*	1	-8	0
COc1cc(O)c(C(CCN2CCN(c3ccccc3)CC2)c2cc(OC)c(OC)c(OC)c2)c(OC)c1 (stereo unspecified)	-2	67*	-23	-24	1
CC(=O)Nc1ccc(C2=NNC(=Nc3ccc(S(=O)(=O)N4CCOCC4)cc3)SC2)cc1	7	43*	-6	-6	-1
CCOc1ccc(OCCCCN2CCCC2)cc1	-4	-3	-9	-21	0
CC(C)N(Cc1ccccc1)C(=O)C1CCCN(c2ncnc3c2nc2n3CCCCC2)C1 (stereo unspecified)	0	38*	-9	-9	-1
Cc1nnc(SCC(=O)Nc2nccs2)s1	0	34*	10	7	-1
Cc1cc(O)c(C(C)C)cc1NC(=O)Nc1ccc([N+](=O)[O-])cc1	-3	/	/	-18	/
Cc1ccccc1OCC(=O)OCC(=O)Nc1ccc(Cl)cn1	-3	31*	-12	-4	1
CCOC(=O)N1CCN(S(=O)(=O)c2c(C)cc(C)cc2C)CC1	1	54*	3	-8	0
COc1cccc(C2/C(=C(\O)c3ccc4c(c3)OCO4)C(=O)C(=O)N2CCN(C)C)c1OC (stereo unspecified)	-3	41*	4	-10	-2
COc1ccc(C/C(C)=N/NC(=S)Nc2ccc(C(C)C)cc2)cc1	2	36*	-1	-14	0
CC(C)COC(=O)n1c(SCC(N)=O)nc2ccccc21	-2	-21	1	-19	-2
Cc1ccccc1C(=O)NN1CCOCC1	1	-7	-2	6	1
CCOC(=O)c1c(C)n(-c2ccc(C)cc2)c2ccc(O)c(CN(C)C)c12	4	40*	-10	-8	0
O=C(c1ccco1)N1CCN(c2c([N+](=O)[O-])nn(-c3ccc(Cl)cc3)[n+]2[O-])CC1	3	12	4	22	1
c1ccc(-c2ccccc2OCCOCCN2CCNCC2)cc1	-2	-30	-25	-14	1
CC1=C(C(=O)OCC2CCCO2)C(c2coc3ccc(Cl)cc3c2=O)C2=C(CCCC2=O)N1 (stereo unspecified)	-1	1	23	-26	0
CCN(CC)c1ccc2cc(C(C)=O)c(=O)oc2c1	-4	-29	11	-19	35*
COc1cccc(CC(=O)Nc2sc3c(c2C(N)=O)CCCC3)c1	2	39*	-9	-1	0
COc1ccc(-c2[nH]nc3oc(=O)cc(C)c23)cc1	-2	33*	28	-7	0
Cc1ccc(NC(=O)C(C)OC(=O)/C=C/c2ccccc2)cc1S(=O)(=O)N1CCOCC1 (stereo unspecified)	-3	1	41*	-4	0
O=C(CSc1ccc(Br)cc1)Nc1cccc(S(=O)(=O)N2CCOCC2)c1	1	14	-8	5	0
Cc1ccc(S(=O)(=O)NCC(=O)OC(C)C(=O)c2ccccc2)cc1 (stereo unspecified)	-6	31*	-2	-17	0
Cc1cc(C)cc(NC(=O)CSc2ccc(-c3ccccn3)nn2)c1	3	-2	2	-19	-1
COc1ccc(N(Cc2cc3ccccc3[nH]c2=O)S(=O)(=O)c2ccc(OC)cc2)cc1	-2	9	-24	-44	-2
